Reference: PubChem BioAssay (NCI)
About 79,000 compounds went through this panel and 15% of them were active in at least one assay; those are over-represented in the sample as a whole. A number with no mark means an inactive call. Active and inactive are the calls of the source. Rule as the data show it: active = growth inhibition above about 70%; inactive = the rest.

Experiments:
[1] = NCI Yeast Anticancer Drug Screen. Data for the rad52 strain (AID 147);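 also: 0% = growth of vehicle-treated control cultures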; conditions: S. cerevisiae rad52 mutant growth inhibition, hits give high values
How it was run: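 DNA repair-defective yeast; compound exposure; growth scored against vehicle controls.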

[2] = NCI Yeast Anticancer Drug Screen. Data for the wt1 strain (AID 149);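 also: 0% = growth of vehicle-treated wt1 cultures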; conditions: S. cerevisiae wt1 strain (SPY 50644) growth inhibition, hits give high values
How it was run: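 Using yeast strain wt1, compound-induced growth inhibition was determined against vehicle-treated cultures.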

[3] = NCI Yeast Anticancer Drug Screen. Data for the rad50EPP+ strain (AID 151);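 also: 0% = growth of vehicle-treated control cultures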; conditions: S. cerevisiae rad50 mutant strain, hits give high values
How it was run: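 rad50EPP+ yeast treated with test compounds. Readout: growth vs vehicle control.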

[4] = NCI Yeast Anticancer Drug Screen. Data for the mgt1 strain (AID 153); conditions: S. cerevisiae mgt1 mutant growth inhibition, hits give high values
How it was run: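 Growth inhibition relative to vehicle controls was scored for the mgt1 yeast strain after compound exposure.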

[5] = NCI Yeast Anticancer Drug Screen. Data for the rad50 strain (AID 155);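 also: 0% = growth of vehicle-only cultures of the same strain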; conditions: S. cerevisiae rad50 strain growth inhibition, hits give high values
How it was run: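 Relative growth inhibition (compound vs vehicle) was measured in yeast with a defined repair-gene alteration.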

[6] = NCI Yeast Anticancer Drug Screen. Data for the mec2-1 strain (AID 157); conditions: S. cerevisiae mec2-1 strain, hits give high values
How it was run: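 Growth inhibition is read against vehicle-treated controls after compound exposure of the mec2-1 yeast strain, which is defective in DNA damage repair or cell cycle control.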

[7] = NCI Yeast Anticancer Drug Screen. Data for the rad14 strain (AID 159);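 also: 0% = growth of vehicle-treated control cultures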; conditions: S. cerevisiae rad14 strain growth inhibition, hits give high values
How it was run: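 Screen for anticancer potential: a yeast strain altered in DNA damage repair is grown with compound, and reduced growth is quantified against vehicle controls.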

[8] = NCI Yeast Anticancer Drug Screen. Data for the sgs1 mgt1 strain (AID 161);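 also: 0% = growth of cultures given vehicle only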; conditions: S. cerevisiae sgs1 mgt1 strain, hits give high values
How it was run: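 Compounds are added to genetically altered yeast, and growth is compared with cultures given vehicle alone to give percent inhibition.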

[9] = NCI Yeast Anticancer Drug Screen. Data for the CLN2oe strain (AID 163);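 also: 0% = growth of vehicle-only control cultures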; conditions: S. cerevisiae CLN2oe strain, hits give high values
How it was run: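 Compound-treated yeast; growth vs vehicle ctrl = % inhibition. Genetically altered strain (cell-cycle control).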

[10] = NCI Yeast Anticancer Drug Screen. Data for the cln2 rad14 strain (AID 165);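 also: 0% = growth equal to vehicle treated cultures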; conditions: S. cerevisiae cln2 rad14 strain, hits give high values
How it was run: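 Growth inhibition, relative to vehicle-treated controls, is the read-out. The test organism is a yeast strain with defined genetic alterations, cln2 rad14.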

[11] = NCI Yeast Anticancer Drug Screen. Data for the bub3 strain (AID 167); conditions: S. cerevisiae bub3 mutant strain, hits give high values
How it was run: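 Screening used yeast with an engineered genetic alteration affecting cell cycle control. Compound-exposed cultures were compared with vehicle cultures, and reduced growth was taken as inhibition.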

[12] = NCI Yeast Anticancer Drug Screen. Data for the wt2 strain (AID 169);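 also: 0% = growth of vehicle-treated yeast cultures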; conditions: S. cerevisiae wt2 strain growth inhibition, hits give high values
How it was run: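 Compound exposure of yeast; growth compared with vehicle controls; inhibition reported.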

[13] = NCI Yeast Anticancer Drug Screen. Data for the mlh1 strain (AID 171);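 also: 0% = growth of vehicle-treated control cultures of the same strain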; conditions: S. cerevisiae mlh1 strain growth inhibition, hits give high values
How it was run: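 Compounds are applied to a genetically altered yeast strain, and its growth is compared with that of vehicle-treated cultures to give percent inhibition.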

[14] = NCI Yeast Anticancer Drug Screen. Data for the sgs1 strain (AID 173);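 also: 0% = growth of vehicle-only control cultures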; conditions: S. cerevisiae sgs1 mutant, hits give high values
How it was run: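 Compounds applied to genetically altered yeast; growth compared with vehicle-treated cultures to give % inhibition.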

[15] = NCI Yeast Anticancer Drug Screen. Data for the mlh1 rad18 strain (AID 175); conditions: S. cerevisiae mlh1 rad18 strain growth inhibition, hits give high values
How it was run: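 Cells of a genetically altered yeast strain, deficient in DNA damage repair, were treated with compound. Their growth was then compared with that of vehicle-treated cultures to give inhibition.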

[16] = NCI Yeast Anticancer Drug Screen. Data for the rad18 strain (AID 177); conditions: S. cerevisiae rad18 mutant growth inhibition, hits give high values
How it was run: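 Compounds are applied to a repair-deficient yeast strain, and growth is compared with that of vehicle-treated cultures to give percent inhibition.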

[17] = at 5.0 µM (retest, dose inferred, filed as 0.5)
[18] = at 50.0 µM (retest, dose inferred, filed as 5.0)

Work on c1ccc2c(OCC3CO3)cccc2c1 (stereo not drawn) yielded a growth inhibition ([1]; at 1.2 µM) of 3%, a growth inhibition ([1]; at 3.7 µM) of 12% and a growth inhibition ([1]; at 11.0 µM) of 45%. The growth inhibition ([1]; at 33.0 µM) was 86% (active), the growth inhibition ([1]; at 100.0 µM) was 94% (active) and the growth inhibition ([2]; at 1.2 µM) was -2%. For the same compound, the growth inhibition ([2]; at 3.7 µM) was 0%, the growth inhibition ([2]; at 11.0 µM) was 0% and the growth inhibition ([2]; at 33.0 µM) was 4%. The growth inhibition ([2]; at 100.0 µM) was 18%, the growth inhibition ([3]; at 1.2 µM) was 9% and the growth inhibition ([3]; at 3.7 µM) was 30%. The growth inhibition ([3]; at 11.0 µM) was 73% (active), the growth inhibition ([3]; at 33.0 µM) was 93% (active) and the growth inhibition ([3]; at 100.0 µM) was 96% (active). For the same compound, the growth inhibition ([4]; at 1.2 µM) was -1%, the growth inhibition ([4]; at 3.7 µM) was -1% and the growth inhibition ([4]; at 11.0 µM) was 0%. The growth inhibition ([4]; at 33.0 µM) was 4%, the growth inhibition ([4]; at 100.0 µM) was 32% and the growth inhibition ([5]; at 1.2 µM) was 0%. For the same compound, the growth inhibition ([5]; at 3.7 µM) was 12%, the growth inhibition [5, 17] was 36% and the growth inhibition ([5]; at 11.0 µM) was 66%. The growth inhibition ([5]; at 33.0 µM) was 89% (active), the growth inhibition [5, 18] was 94% (active) and the growth inhibition ([5]; at 50.0 µM) was 92.8% (active). For the same compound, the growth inhibition ([5]; at 100.0 µM) was 95% (active), the growth inhibition ([6]; at 1.2 µM) was 1% and the growth inhibition ([6]; at 3.7 µM) was 4%. The growth inhibition [6, 17] was 6%, the growth inhibition ([6]; at 11.0 µM) was 10% and the growth inhibition ([6]; at 33.0 µM) was 32%. For the same compound, the growth inhibition [6, 18] was 75% (active), the growth inhibition ([6]; at 50.0 µM) was 49.3% and the growth inhibition ([6]; at 100.0 µM) was 91% (active). It also gave a growth inhibition ([7]; at 1.2 µM) of -1%, a growth inhibition ([7]; at 3.7 µM) of -3% and a growth inhibition ([7]; at 11.0 µM) of 1%. The growth inhibition ([7]; at 33.0 µM) was 17%, the growth inhibition ([7]; at 100.0 µM) was 89% (active) and the growth inhibition [8, 17] was 50%. The growth inhibition [8, 18] was 83% (active), the growth inhibition ([8]; at 50.0 µM) was 84.5% (active) and the growth inhibition ([9]; at 1.2 µM) was -4%. The growth inhibition ([9]; at 3.7 µM) was -3%, the growth inhibition ([9]; at 11.0 µM) was -2% and the growth inhibition ([9]; at 33.0 µM) was 2%. The growth inhibition ([9]; at 100.0 µM) was 4%, the growth inhibition [10, 17] was 3% and the growth inhibition [10, 18] was 71% (active). The growth inhibition ([10]; at 50.0 µM) was 63.8%, the growth inhibition ([11]; at 1.2 µM) was -3% and the growth inhibition ([11]; at 3.7 µM) was -5%. It also gave a growth inhibition [11, 17] of -12%, a growth inhibition ([11]; at 11.0 µM) of -11% and a growth inhibition ([11]; at 33.0 µM) of -12%. The growth inhibition [11, 18] was -8%, the growth inhibition ([11]; at 50.0 µM) was 13.2% and the growth inhibition ([11]; at 100.0 µM) was 21%. The growth inhibition ([12]; at 1.2 µM) was -2%, the growth inhibition ([12]; at 3.7 µM) was 7% and the growth inhibition ([12]; at 11.0 µM) was 0%. For the same compound, the growth inhibition ([12]; at 33.0 µM) was 5%, the growth inhibition ([12]; at 100.0 µM) was 25% and the growth inhibition ([13]; at 1.2 µM) was 0%. The growth inhibition ([13]; at 3.7 µM) was 1%, the growth inhibition ([13]; at 11.0 µM) was 5% and the growth inhibition ([13]; at 33.0 µM) was 10%. It also gave a growth inhibition ([13]; at 100.0 µM) of 40%, a growth inhibition ([14]; at 1.2 µM) of 15% and a growth inhibition ([14]; at 3.7 µM) of 41%. The growth inhibition ([14]; at 11.0 µM) was 72% (active), the growth inhibition ([14]; at 33.0 µM) was 88% (active) and the growth inhibition ([14]; at 100.0 µM) was 93% (active). The growth inhibition [15, 17] was 14%, the growth inhibition [15, 18] was 86% (active) and the growth inhibition ([15]; at 50.0 µM) was 82.1% (active). For the same compound, the growth inhibition ([16]; at 1.2 µM) was 18%, the growth inhibition ([16]; at 3.7 µM) was 55% and the growth inhibition ([16]; at 11.0 µM) was 86% (active). The growth inhibition ([16]; at 33.0 µM) was 95% (active) and the growth inhibition ([16]; at 100.0 µM) was 98% (active).
